Laboratory results: PubChem BioAssay (NCI)
This is part of a sample that, as a whole, favours compounds with a hit. Of some 79,000 tested, about 15% had one in any assay. Cut-off read from the data, not from the text of the source: active = growth inhibition above about 70%; inactive = the rest. Where a SMILES comes first, the peptide text is derived from it. The star is where a group is joined. OtBu = CC(C)(C)O*

Legend:
[1] = NCI Yeast Anticancer Drug Screen. Data for the rad50 strain (AID 155);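 note: 0% = growth of vehicle-only cultures of the same strain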; settings: S. cerevisiae rad50 strain growth inhibition; at 50.0 µM; active compounds read high
Summary of the method: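 Inhibition values express reduced yeast growth in compound-treated cultures relative to vehicle-treated controls.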

[2] = NCI Yeast Anticancer Drug Screen. Data for the mec2-1 strain (AID 157); settings: S. cerevisiae mec2-1 strain, at 50.0 µM, active compounds read high
Summary of the method: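 Readout is yeast growth inhibition, normalised to vehicle-treated controls, in the mec2-1 strain exposed to compound.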

[3] = NCI Yeast Anticancer Drug Screen. Data for the sgs1 mgt1 strain (AID 161);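 note: 0% = growth of cultures given vehicle only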; settings: S. cerevisiae sgs1 mgt1 strain, at 50.0 µM, active compounds read high
Summary of the method: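 Percent growth inhibition was derived by comparing compound-exposed mutant yeast with vehicle-exposed cultures. The strain carries alterations in DNA damage repair.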

[4] = NCI Yeast Anticancer Drug Screen. Data for the cln2 rad14 strain (AID 165);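 note: 0% = growth equal to vehicle treated cultures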; settings: S. cerevisiae cln2 rad14 strain, at 50.0 µM, active compounds read high
Summary of the method: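 Relative to vehicle controls, growth inhibition of compound-treated cln2 rad14 yeast was recorded.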

[5] = NCI Yeast Anticancer Drug Screen. Data for the bub3 strain (AID 167); settings: S. cerevisiae bub3 mutant strain, at 50.0 µM, active compounds read high
Summary of the method: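 Steps: expose the mutant yeast strain to compound; grow alongside vehicle-treated cultures; measure growth; express inhibition against the vehicle cultures.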

[6] = NCI Yeast Anticancer Drug Screen. Data for the mlh1 rad18 strain (AID 175); settings: S. cerevisiae mlh1 rad18 strain growth inhibition; at 50.0 µM; active compounds read high
Summary of the method: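 Test agents were incubated with a yeast strain of defined genotype (DNA damage repair defect). Inhibition of growth was derived by comparison with vehicle-exposed cultures.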

Measured: growth inhibition

O=C(O)CCc1nc2c(n1-c1ccccc1)C(=O)c1ccccc1C2=O
inactive: [1] 38.2% | [2] 20.5% | [3] 34.6% | [4] 34.3% | [5] 37.6% | [6] 34.2%

O=C1CNC(=O)N1
inactive: [1] -38.1% | [2] 23.8% | [3] 2% | [4] -11.7% | [5] 3.85% | [6] -38.2%

CC(=O)Nc1ccc(S(=O)(=O)Nc2cccc3ccccc23)cc1
inactive: [1] 23.2% | [2] 7.4% | [3] 18.6% | [4] 42.8% | [5] 57.6% | [6] 21.6%

CSc1nc(NC2OC(CO)C(O)C(O)C2O)c(C=O)c(=O)n1C (stereo not drawn)
inactive: [1] 10% | [2] -0.8% | [3] 10.3% | [4] 4% | [5] 2.45% | [6] 7.75%

BrC1CC2CC1C1C2CC2OC21 (stereo not drawn)
inactive: [1] -26.9% | [2] -12.7% | [3] -22.4% | [4] -3.9% | [5] 9.2% | [6] -48.2%

CC(C)(C)c1ccc(O)c(C(O)c2ccncc2)c1 (stereo not drawn)
inactive: [1] 7.3% | [2] -12.4% | [3] 9.15% | [4] -6.75% | [5] 1.6% | [6] 16.6%

COc1ccc(N=Nc2c(-c3ccccc3)nn(C(=O)CC(=O)Nc3cccc(Cl)c3)c2-c2ccccc2)cc1
inactive: [1] -2.65% | [2] 5.9% | [3] -6.3% | [4] 12.6% | [5] 26.3% | [6] -13.5%

Nc1cc(=O)[nH]c2ncnn12
inactive: [1] 18.2% | [2] -12% | [3] 2.4% | [4] 6.2% | [5] 4% | [6] 20.1%

COc1ccc(C(=O)OCc2ccccc2CN2CCOCC2)cc1
inactive: [1] 0.75% | [2] 12.5% | [3] -8.45% | [4] 30.3% | [5] -4.9% | [6] -26.4%

CC1(C)CCCCC1/C=C/C(CC(O)(C(F)(F)F)C(F)(F)F)=N\Nc1ccc([N+](=O)[O-])cc1[N+](=O)[O-] (stereo not drawn)
inactive: [1] 15.1% | [2] 9.1% | [3] 4.65% | [4] 18.1% | [5] 16.1% | [6] 26.6%

NC(=O)c1csc(Nc2csc(N)n2)n1
inactive: [1] -6.05% | [2] -15.5% | [3] -6.35% | [4] -13.6% | [5] 18.8% | [6] -26.6%

CC1CCC(C(C)(C)c2ccccc2)C(=O)C1 (stereo not drawn)
inactive: [1] 12.1% | [2] -17.6% | [3] -9.4% | [4] 19.4% | [5] -19% | [6] 15.4%

CC(C)CC(NC(=O)C1CCCN1)C(=O)NC(CC(C)C)C(=O)OC(C)(C)C (stereo not drawn) (H-Pro-Leu-Leu-OtBu; configuration not given here)
inactive: [1] 30.2% | [2] 26.6% | [3] 29.1% | [4] 19% | [5] -4.15% | [6] 30.9%

N#Cc1ccc(NC(=NCC(=O)O)Nc2ccc3ccccc3c2)cc1
inactive: [1] -16.2% | [2] -30.6% | [3] -14.6% | [4] 25.8% | [5] -26.3% | [6] 8.25%

C/C(=C\CNc1ncnc2c1ncn2CCC(=O)OC(C)(C)C)CO
inactive: [1] -12.3% | [2] -8.7% | [3] -49.1% | [4] 13.1% | [5] 5.6% | [6] -17.6%

COc1cc2c(c(OC)c1OC)CCCC2=O
inactive: [1] 0.2% | [2] -10.4% | [3] -4.5% | [4] -130% | [5] -4.7% | [6] -4.9%

O=C1C2C3C=CC(C3)C2C(=O)N1c1ncc([N+](=O)[O-])s1 (stereo not drawn)
inactive: [1] 17.8% | [2] -6.85% | [3] 26.9% | [4] -57.9% | [5] -14.2% | [6] 12.3%

O=C(O)c1cc(C(=O)O)cc(N(CCO)CCO)c1
inactive: [1] -19.1% | [2] -6.45% | [3] -6.8% | [4] -17.6% | [5] 21.8% | [6] -14.2%

CCCCN(CCCC)CCCCCCCCCCCO
inactive: [1] 38.7% | [2] -8.35% | [3] 34.5% | [4] -22.9% | [5] 30.8% | [6] 27.6%

O=C(O)Cc1c(O)ccc2ccccc12
inactive: [1] -32.7% | [2] -16.3% | [3] -34.5% | [4] -29.8% | [5] -38.6% | [6] -3.7%

C=CCc1ccc(C)c(C)c1O
inactive: [1] 24.4% | [2] 3.55% | [3] 21.8% | [4] 19.1% | [5] 5.55% | [6] 12.8%

ClC1C2c3ccccc3C1C1C2C2(c3ccccc3)OC1(c1ccccc1)c1ccccc12 (stereo not drawn)
inactive: [1] 12.7% | [2] 1.65% | [3] -3.2% | [4] -60.1% | [5] -2% | [6] 0.2%

CC/C(=N/Nc1cn[nH]c(=O)c1Cl)c1ccccc1
inactive: [1] 4.6% | [2] -0.6% | [3] -0.5% | [4] -35.6% | [5] 19% | [6] -1.5%

[N-]=[N+]=CC(=O)CCN1C(=O)c2ccccc2C1=O
inactive: [1] -9.85% | [2] -0.85% | [3] -4.75% | [4] -3.85% | [5] 1.15% | [6] -1.55%

COC(=O)CCC(CCC(=O)OC)([N+](=O)[O-])[N+](=O)[O-]
inactive: [1] 0.4% | [2] -1.95% | [3] 4.5% | [4] -55.6% | [5] 10.7% | [6] 3.3%

C=CCOC(=O)C1(O)c2ccccc2NC(=S)N1CC=C (stereo not drawn)
inactive: [1] 1.35% | [2] 7.4% | [3] 5.2% | [4] 6.9% | [5] 10.3% | [6] -0.8%

[N-]=[N+]=NC(=O)c1cnn(-c2ccccc2)c1N
inactive: [1] 9.65% | [2] 18.9% | [3] 9.4% | [4] -27.4% | [5] 14.6% | [6] 2.2%

O=C(SCCN1CCCC1)C(O)(c1ccccc1)C1CCCC1 (stereo not drawn)
inactive: [1] 14.8% | [2] -6% | [3] -5.3% | [4] -7.95% | [5] -2.35% | [6] 11.7%

O=C(NC(CC(NC(=O)OCc1ccccc1)NC(=O)OCc1ccccc1)NC(=O)OCc1ccccc1)OCc1ccccc1
inactive: [1] -2.55% | [2] 7.1% | [3] -0.1% | [4] 5.6% | [5] 0.85% | [6] -4.55%

O=C(Nc1ccc2ccccc2c1)C(F)(F)F
inactive: [1] -14.7% | [2] -1% | [3] -4.25% | [4] -9.8% | [5] 5.4% | [6] -8.95%

NC(=O)c1ccc[n+](CCCCCCCCCCC(=O)[O-])c1
inactive: [1] -7% | [2] 7.05% | [3] 0.8% | [4] -15% | [5] 4.75% | [6] 1.95%

O=C(O)c1c(-c2ccc(Cl)cc2)c(-c2ccc(Cl)cc2)nn(CCO)c1=O
inactive: [1] 33.8% | [2] 25.8% | [3] 33.4% | [4] 7.4% | [5] 1.5% | [6] 35.6%

NNC(=O)C1C2C=CC(C2)C1C(=O)NN (stereo not drawn)
inactive: [1] 7.6% | [2] -8.05% | [3] -11.7% | [4] -35% | [5] 4.15% | [6] 4.2%

NC(C(=O)O)C1CCCC1 (stereo not drawn)
inactive: [1] 2.8% | [2] -5.1% | [3] -20.8% | [4] -14% | [5] -92.8% | [6] 7.6%

Cc1ccc(-c2c3nc(c(-c4ccc(C)cc4)c4ccc([nH]4)c(-c4ccc(OCC5COC(C)(C)O5)cc4)c4nc(c(-c5ccc(C)cc5)c5ccc2[nH]5)C=C4)C=C3)cc1 (stereo not drawn)
inactive: [1] -58.3% | [2] -32.9% | [3] -50.3% | [4] -23.9% | [5] -40.5% | [6] -66.7%

CCCCCCCCCCCCOc1ccc(C(C)(C)C)cc1
inactive: [1] -12.2% | [2] -12.8% | [3] -22.1% | [4] 7.85% | [5] -36.8% | [6] -11.7%

O=C(NCCc1c(-c2ccccc2)[nH]c2ccccc12)C1CCCCC1
inactive: [1] -10.6% | [2] 17.9% | [3] 32.6% | [4] -6.1% | [5] 30.9% | [6] -2.3%

CCc1ccccc1OCC(O)CO (stereo not drawn)
inactive: [1] -21.9% | [2] -2.45% | [3] -6.2% | [4] -11.5% | [5] -8.85% | [6] 27.8%
